Source: ChEMBL document CHEMBL3988442, “University of Dundee, Small-Polar-MMV Screening Library” (2021)

Molecular target: T1, Aspartate--tRNA(Asp/Asn) ligase (Mycobacterium tuberculosis (strain ATCC 25618 / H37Rv)) (UniProt P9WFW3); also: in the data most compounds retested in dose-response had high values
T1 sequence (whole entry): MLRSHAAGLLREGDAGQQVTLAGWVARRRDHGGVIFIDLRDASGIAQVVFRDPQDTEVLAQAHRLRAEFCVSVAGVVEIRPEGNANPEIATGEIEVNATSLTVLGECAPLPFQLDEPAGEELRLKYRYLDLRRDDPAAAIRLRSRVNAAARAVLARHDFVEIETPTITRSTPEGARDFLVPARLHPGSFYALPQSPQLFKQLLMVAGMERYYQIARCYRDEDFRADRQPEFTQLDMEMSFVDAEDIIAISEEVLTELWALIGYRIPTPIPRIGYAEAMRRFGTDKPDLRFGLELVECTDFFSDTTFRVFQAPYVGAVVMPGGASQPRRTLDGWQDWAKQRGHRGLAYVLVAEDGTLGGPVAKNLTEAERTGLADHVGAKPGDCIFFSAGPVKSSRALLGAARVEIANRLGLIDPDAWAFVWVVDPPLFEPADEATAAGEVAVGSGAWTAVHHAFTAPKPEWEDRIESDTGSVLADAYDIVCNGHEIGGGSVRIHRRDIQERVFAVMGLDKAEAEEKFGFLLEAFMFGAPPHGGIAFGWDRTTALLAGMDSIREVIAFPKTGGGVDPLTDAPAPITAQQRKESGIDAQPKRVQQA
Assay: Assay for Asp RNA synthetase-1 from Mycobacterium tuberculosis
Type: functional
Parameters: scale not given: direction of the effect not stated beside the values
Details: 30 µM

Row | SMILES | Percent Effect [%]
1 | COc1cccc2c1OCC(CNC(=O)CCCN1CCOCC1)C2 (stereo not given) | 4.84
2 | O=C(Cc1ccccc1F)N1CCN(C(=O)c2ccoc2)CC1 | 5.87
3 | COc1ccc(CC(=O)N2CCCC(n3cc(C)cn3)C2)cc1F (stereo not given) | -0.544
4 | Cn1nc(CNC(=O)c2ccc(Cl)cc2)c2c1CCOC2 | 2.4
5 | OC(COc1ccccc1)CN1CCC(c2ccn[nH]2)CC1 (stereo not given) | -0.6
6 | CNC(=O)CS(=O)(=O)Cc1coc(-c2ccc(OC)cc2)n1 | -0.993
7 | O=C(NCCN1CCCCC1)c1ccoc1 | 2.52
8 | C[S+]([O-])c1nncn1CC(=O)c1ccc(Cl)c(Cl)c1 (stereo not given) | 1.03
9 | CN(CC(=O)N1CCC(C(O)c2ccccc2)CC1)c1cnccn1 (stereo not given) | -0.321
10 | O=C(c1cccs1)N1CC[C@H](O)[C@@H]1Cc1ccccc1 | 0.296
11 | COc1ccc(C(=O)N(C)Cc2cccc(C#N)c2)c(OC)c1OC | -1.51
12 | CC(C)N1CCOCC2(CN(Cc3ccco3)CCO2)C1 (stereo not given) | 1.82
13 | Cc1cnn(CC2CN(Cc3cccc(C(=O)N(C)C)c3)CCO2)c1 (stereo not given) | 2.43
14 | Cc1cc(C)n(-c2cncc(NCCNC(=O)CC3CCCC3)n2)n1 | 0.268
15 | CC(C)C(NC(=O)Cn1ccc(=O)n(C)c1=O)c1ccc(F)cc1 (stereo not given) | 4.7
16 | CC1CCCCN1c1nc2c(c(=O)[nH]1)CCN(Cc1cccnc1)C2 (stereo not given) | 1.98
17 | c1ccc(CCN2CCOC(Cn3cccn3)C2)nc1 (stereo not given) | -0.259
18 | Cc1cccc(CN2CCc3ncnc(N4CCOCC4)c3CC2)n1 | -3.01
19 | CC(=O)N(Cc1ncc(C(C)C)o1)C1CCN(Cc2nccn2C)C1 (stereo not given) | 3.99
20 | CC(C)n1ccnc1C1CCN(C(=O)c2ccccc2)CC1 | -4.71

Row | SMILES | Percent Effect [%]
21 | CCN(CC1CCOC1)C(=O)Nc1ccc(OC)nc1 (stereo not given) | 4.72
22 | Cc1cc(C[C@@H]2COC[C@@H]2NC(=O)CN2CCCN(C)CC2)on1 | -1.58
23 | Cc1ccc(C(=O)N2CCC3(CC2)CC(N2CCOCC2)C3)cc1 | -1.52
24 | COc1ccc(C(=O)NS(=O)(=O)c2ccc(C#N)cc2C(F)(F)F)cc1 | -0.26
25 | CCS(=O)(=O)N1CC[C@]2(C[C@@H](OCC3CC3)CO2)C1 | -1.4
26 | O=C1[C@H]2CC[C@H](CN(S(=O)(=O)c3ccccc3)C2)N1Cc1cscn1 | 1.23
27 | CN(C)c1ncnc2c1CCN(CC1CCCC1)CC2 | -1.05
28 | O=S(=O)(C1CC1)N1C[C@H]2CCC[C@@]2(COc2ccccn2)C1 | 4.47
29 | Cc1ccc(CC(=O)N2Cc3nccn3CC(CN(C)C)C2)cc1 (stereo not given) | 1.66
30 | O=C(CCc1ccccc1)N1CCC(N2CCNC2=O)CC1 | 1.87
31 | CC(C)n1ncc2cc(NC(=O)N3CCC(N4CCCC4)C3)cnc21 (stereo not given) | -5.1
32 | CCN(CC)S(=O)(=O)N1CCCC(c2ccc(C(=O)O)cc2)C1 (stereo not given) | -0.279
33 | CC(C)CCN1CCNC(=O)C1CC(=O)N1CCc2sccc2C1 (stereo not given) | -3.89
34 | Cc1cnc(CN2CCC(N(C)Cc3nnc(C4CC4)n3C)C2)cn1 (stereo not given) | 5.06
35 | CC1CCN(CCNC(=O)C2CCN(S(N)(=O)=O)CC2)CC1 | 1.78
36 | CN(Cc1nccn1CC(F)(F)F)C(=O)c1ccc(F)cc1F | 1.98
37 | CCOc1cc(/C=C/c2ncc(C(=O)O)s2)ccc1O | 0.568
38 | O=C(c1ccc2c(c1)OCO2)N1CCN(c2cnccn2)CC1 | -4.12
39 | CNC(=O)c1cc2c(nc1NC(C)C)CCN(C(=O)NC(C)C)CC2 | -2.07
40 | CN1N=C(C(=O)Nc2cc(F)ccc2OCC2CCCO2)CCC1=O (stereo not given) | -1.12

Molecular target: Shiga toxin 2 (Escherichia coli O157:H7) (UniProt P09385+P09386)
Assay: E. coli 0.157:H7 Shiga Toxin SOP - stx2 screening assay
Type: functional
Parameters: scale not given: direction of the effect not stated beside the values
Details: 30 µM

Row | SMILES | Percent Effect [%]
41 | COc1cccc2c1OCC(CNC(=O)CCCN1CCOCC1)C2 (stereo not given) | 5.01
42 | O=C(Cc1ccccc1F)N1CCN(C(=O)c2ccoc2)CC1 | -6.64
43 | COc1ccc(CC(=O)N2CCCC(n3cc(C)cn3)C2)cc1F (stereo not given) | 12.2
44 | Cn1nc(CNC(=O)c2ccc(Cl)cc2)c2c1CCOC2 | -5.64
45 | OC(COc1ccccc1)CN1CCC(c2ccn[nH]2)CC1 (stereo not given) | -7.22
46 | CNC(=O)CS(=O)(=O)Cc1coc(-c2ccc(OC)cc2)n1 | -5.58
47 | O=C(NCCN1CCCCC1)c1ccoc1 | -21.3
48 | C[S+]([O-])c1nncn1CC(=O)c1ccc(Cl)c(Cl)c1 (stereo not given) | -25.1
49 | CN(CC(=O)N1CCC(C(O)c2ccccc2)CC1)c1cnccn1 (stereo not given) | -9.59
50 | O=C(c1cccs1)N1CC[C@H](O)[C@@H]1Cc1ccccc1 | -7.22
51 | COc1ccc(C(=O)N(C)Cc2cccc(C#N)c2)c(OC)c1OC | 30.3
52 | CC(C)N1CCOCC2(CN(Cc3ccco3)CCO2)C1 (stereo not given) | 5.04
53 | Cc1cnn(CC2CN(Cc3cccc(C(=O)N(C)C)c3)CCO2)c1 (stereo not given) | -24.4
54 | Cc1cc(C)n(-c2cncc(NCCNC(=O)CC3CCCC3)n2)n1 | -15.9
55 | CC(C)C(NC(=O)Cn1ccc(=O)n(C)c1=O)c1ccc(F)cc1 (stereo not given) | -13.7
56 | CC1CCCCN1c1nc2c(c(=O)[nH]1)CCN(Cc1cccnc1)C2 (stereo not given) | -8.32
57 | c1ccc(CCN2CCOC(Cn3cccn3)C2)nc1 (stereo not given) | 0.927
58 | Cc1cccc(CN2CCc3ncnc(N4CCOCC4)c3CC2)n1 | -8.89
59 | CC(=O)N(Cc1ncc(C(C)C)o1)C1CCN(Cc2nccn2C)C1 (stereo not given) | 17.4
60 | CC(C)n1ccnc1C1CCN(C(=O)c2ccccc2)CC1 | 12.4

Row | SMILES | Percent Effect [%]
61 | CCN(CC1CCOC1)C(=O)Nc1ccc(OC)nc1 (stereo not given) | -156
62 | Cc1cc(C[C@@H]2COC[C@@H]2NC(=O)CN2CCCN(C)CC2)on1 | -5.15
63 | Cc1ccc(C(=O)N2CCC3(CC2)CC(N2CCOCC2)C3)cc1 | 3.95
64 | COc1ccc(C(=O)NS(=O)(=O)c2ccc(C#N)cc2C(F)(F)F)cc1 | 8.91
65 | CCS(=O)(=O)N1CC[C@]2(C[C@@H](OCC3CC3)CO2)C1 | 11
66 | O=C1[C@H]2CC[C@H](CN(S(=O)(=O)c3ccccc3)C2)N1Cc1cscn1 | -25.8
67 | CN(C)c1ncnc2c1CCN(CC1CCCC1)CC2 | -5.38
68 | O=S(=O)(C1CC1)N1C[C@H]2CCC[C@@]2(COc2ccccn2)C1 | -32.7
69 | Cc1ccc(CC(=O)N2Cc3nccn3CC(CN(C)C)C2)cc1 (stereo not given) | 5.05
70 | O=C(CCc1ccccc1)N1CCC(N2CCNC2=O)CC1 | 26
71 | CC(C)n1ncc2cc(NC(=O)N3CCC(N4CCCC4)C3)cnc21 (stereo not given) | -51.5
72 | CCN(CC)S(=O)(=O)N1CCCC(c2ccc(C(=O)O)cc2)C1 (stereo not given) | -2.52
73 | CC(C)CCN1CCNC(=O)C1CC(=O)N1CCc2sccc2C1 (stereo not given) | -7.76
74 | Cc1cnc(CN2CCC(N(C)Cc3nnc(C4CC4)n3C)C2)cn1 (stereo not given) | 5.3
75 | CC1CCN(CCNC(=O)C2CCN(S(N)(=O)=O)CC2)CC1 | 0.821
76 | CN(Cc1nccn1CC(F)(F)F)C(=O)c1ccc(F)cc1F | 9.03
77 | CCOc1cc(/C=C/c2ncc(C(=O)O)s2)ccc1O | -21.4
78 | O=C(c1ccc2c(c1)OCO2)N1CCN(c2cnccn2)CC1 | -14.6
79 | CNC(=O)c1cc2c(nc1NC(C)C)CCN(C(=O)NC(C)C)CC2 | 0.412
80 | CN1N=C(C(=O)Nc2cc(F)ccc2OCC2CCCO2)CCC1=O (stereo not given) | 5.1
